Test results from PubChem BioAssay (NCATS).
Records with an inconclusive call do not appear. A call without a number means that no potency is given here. A number with no mark means an inactive call. Activity calls are given as the source filed them. Calls follow the shape of the dose curve; as a rule, active = well fitted curve in the direction sought with a large enough effect; inconclusive = small, poorly fitted or top-dose-only effect, or another doubt; inactive = no such curve, though single readings can be large; an effect the other way counts as inactive or inconclusive.

Target: Aldehyde dehydrogenase, mitochondrial (Homo sapiens) (UniProt P05091)
Experiment: qHTS for Inhibitors of the Aldehyde Dehydrogenase Family (ALDH2) Primary screen (AID 2061308); also: nearly all actives have a fitted effect of over 55% in size
Settings: ALDH2 enzyme inhibition qHTS, 1536-well; series mostly up to 56 µM
Potency is read from the fitted curve at half-maximal effect.

SMILES	Potency
COc1ccc(CCC(=O)c2c(O)cc(O[C@@H]3O[C@H](CO)[C@@H](O)[C@H](O)[C@H]3O[C@@H]3O[C@@H](C)[C@H](O)[C@@H](O)[C@H]3O)cc2O)cc1O	inactive
O=C(CCN1CCN(C(=O)OCc2cc(Cl)cc(Cl)c2)CC1)c1ccc2[nH]c(=O)oc2c1	158 nM (active)
CCN(CC)CCOCCOC(=O)C(CC)(CC)c1ccccc1	inactive
O=C(Nc1cc(C(F)(F)F)cc(C(F)(F)F)c1)c1cnc(Cl)nc1C(F)(F)F	inactive
NC(Cc1c[nH]c2ccccc12)C(=O)NC(CCC(=O)O)C(=O)O (stereo not drawn)	inactive
NC(N)=NCCC[C@H](NC(=O)c1sccc1NS(=O)(=O)c1cccc2nsnc12)C(=O)O	inactive
COc1cc2c3c(cc4ccccc4c3c1O)NC2=O	inactive
N#Cc1ccc(C(=O)N2CCC3(CC2)N=C(N)c2c(F)ccc(F)c2N3)cn1	inactive
OC[C@H]1O[C@@H](n2cnc3c2NC=NC[C@H]3O)C[C@@H]1O	inactive
CCCCC1CCN(CCCN2C(=O)CCc3ccccc32)CC1	inactive
O=c1[nH]c2cccc(N3CCN(Cc4ccc(-c5ccccc5)cc4)CC3)c2o1	inactive
COc1cc(O)c2c(c1)C1OC1C[C@H](O)[C@H](O)C(=O)/C=C\C[C@H](C)OC2=O (stereo partly drawn)	inactive

Target: Retinaldehyde dehydrogenase 3 (Homo sapiens) (UniProt P47895)
Experiment: qHTS for Inhibitors of the Aldehyde Dehydrogenase Family (ALDH1A3) Confirmatory screens (AID 2061311); also: nearly all actives have a fitted effect of over 60% in size
Settings: ALDH inhibition qHTS; series mostly up to 46 µM

SMILES	Potency	activity change, negative = inhibition
O=C(CCN1CCN(C(=O)OCc2cc(Cl)cc(Cl)c2)CC1)c1ccc2[nH]c(=O)oc2c1	1420 nM (active)	–
CCN(CC)CCOCCOC(=O)C(CC)(CC)c1ccccc1	–	-17.9% [at 0.022 µM]
O=C(Nc1cc(C(F)(F)F)cc(C(F)(F)F)c1)c1cnc(Cl)nc1C(F)(F)F	inactive	–
NC(Cc1c[nH]c2ccccc12)C(=O)NC(CCC(=O)O)C(=O)O (stereo not drawn)	inactive	–
NC(N)=NCCC[C@H](NC(=O)c1sccc1NS(=O)(=O)c1cccc2nsnc12)C(=O)O	inactive	–
COc1cc2c3c(cc4ccccc4c3c1O)NC2=O	14200 nM (active)	–
N#Cc1ccc(C(=O)N2CCC3(CC2)N=C(N)c2c(F)ccc(F)c2N3)cn1	inactive	–
OC[C@H]1O[C@@H](n2cnc3c2NC=NC[C@H]3O)C[C@@H]1O	inactive	–
CCCCC1CCN(CCCN2C(=O)CCc3ccccc32)CC1	inactive	–
O=c1[nH]c2cccc(N3CCN(Cc4ccc(-c5ccccc5)cc4)CC3)c2o1	inactive	–
COc1cc(O)c2c(c1)C1OC1C[C@H](O)[C@H](O)C(=O)/C=C\C[C@H](C)OC2=O (stereo partly drawn)	inactive	–
